Reference: PubChem BioAssay AID933 (National Center for Advancing Translational Sciences (NCATS), 2007)
Inconclusive results are not listed. Where a call stands in place of a potency, no number is given. The source made the active and inactive calls. Calls come from the whole dose curve; as a rule, active = well fitted activation curve with a large enough effect in the signal ratio, with a control signal flat; inconclusive = small, poorly fitted or top-dose-only effect, or a change in a side signal; inactive = flat fitted curve, though single readings scatter; the % refers to the signal ratio.

molecular target: Thyrotropin receptor (Homo sapiens) (UniProt P16473); assay: Secondary Concentration-Response Assay for Agonists of the Thyroid Stimulating Hormone Receptor: HTRF Activity Detection; conditions: HEK293-TSHR cells, cAMP HTRF ratio, 30 min; series mostly up to 91.7 µM
Method in brief: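 cAMP accumulation was detected by antibody-based HTRF, excitation 330 nm, emissions 615 and 660 nm. Compounds acted for 30 min at room temperature on stably TSHR-transfected HEK 293 cells, with phosphodiesterase inhibitor RO 20-1724 (100 uM) in the medium.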
Potency is the fitted concentration of half-maximal effect.

Sequence of Thyrotropin receptor (Homo sapiens) (P16473 whole entry, looked up): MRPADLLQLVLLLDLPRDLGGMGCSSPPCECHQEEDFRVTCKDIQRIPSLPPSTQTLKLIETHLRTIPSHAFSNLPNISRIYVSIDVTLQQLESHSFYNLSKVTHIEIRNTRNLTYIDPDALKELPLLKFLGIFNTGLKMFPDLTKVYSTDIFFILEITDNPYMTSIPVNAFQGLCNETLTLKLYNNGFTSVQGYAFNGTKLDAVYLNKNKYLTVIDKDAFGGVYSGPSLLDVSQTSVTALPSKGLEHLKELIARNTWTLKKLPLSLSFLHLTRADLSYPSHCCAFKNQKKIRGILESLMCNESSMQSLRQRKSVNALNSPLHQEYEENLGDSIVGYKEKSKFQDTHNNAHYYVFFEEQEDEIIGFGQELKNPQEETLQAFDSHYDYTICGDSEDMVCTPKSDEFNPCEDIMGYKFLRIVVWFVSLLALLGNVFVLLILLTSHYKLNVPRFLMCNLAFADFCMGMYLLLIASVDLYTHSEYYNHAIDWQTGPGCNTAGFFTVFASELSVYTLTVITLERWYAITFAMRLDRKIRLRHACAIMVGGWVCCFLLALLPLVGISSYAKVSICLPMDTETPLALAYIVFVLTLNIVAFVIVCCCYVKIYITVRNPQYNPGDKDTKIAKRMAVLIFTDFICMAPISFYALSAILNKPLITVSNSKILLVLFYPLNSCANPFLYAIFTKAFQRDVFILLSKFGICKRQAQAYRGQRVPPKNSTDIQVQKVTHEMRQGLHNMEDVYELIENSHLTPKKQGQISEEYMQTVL

Row | SMILES | Potency | activation
1 | O=C1c2ccccc2NC(c2ccc(O)cc2)N1Cc1ccco1 (stereo not given) | inactive | –
2 | Cc1ccccc1N1CCN(c2ncnc3c2cnn3Cc2ccc(Cl)cc2)CC1 | – | -0.314% [at 0.00035 µM] (inactive)
3 | CCOC(=O)C1C(=O)Nc2nc(C)nn2C1c1ccccc1 (stereo not given) | – | 2.16% [at 0.00035 µM] (inactive)
4 | COc1ccc(C2Nc3ccccc3C(=O)N2c2ccc(F)cc2)cc1Cn1nnc2ccccc21 (stereo not given) | inactive | –
5 | COc1ccc(C2Oc3ccccc3C(=O)N2Cc2ccccc2)cc1COc1ccc(NC(C)=O)cc1 (stereo not given) | 12.6 µM (active) | –
6 | COc1ccc(/C=N/n2cncn2)cc1COc1ccc(NC(C)=O)cc1 | inactive | –
7 | Cc1nn(C)c(C)c1S(=O)(=O)N(CC(=O)Nc1nccs1)c1ccc(C(C)C)cc1 | – | 0.117% [at 0.00035 µM] (inactive)
8 | O=C1c2ccccc2N2C(=O)c3ccccc3[C@H]2N1c1ccccc1 | inactive | –
9 | O=C(c1ccco1)N(Cc1cccs1)c1ccc(O)cc1 | inactive | –
10 | COc1ccc(C2Nc3ccccc3C(=O)N2c2ccc(C)cc2)cc1Cn1nnc2ccccc21 (stereo not given) | inactive | –
11 | Cc1onc(-c2ccccc2Cl)c1C(=O)Nc1ccc(-n2nncc2-c2ccco2)cc1 | – | 0.344% [at 0.00035 µM] (inactive)
12 | COc1ccc(C2Nc3ccccc3C(=O)N2CCc2ccccc2)cc1COc1ccc(NC(C)=O)cc1 (stereo not given) | 7.94 µM (active) | –
13 | COc1ccc(C(=O)N(Cc2ccccc2)Cc2ccco2)c(O)c1 | 15.8 µM (active) | –
14 | COc1ccc(C2NC(=O)c3ccccc3N2)cc1COc1ccc(NC(C)=O)cc1 (stereo not given) | inactive | –
15 | COc1ccc(N2C(=O)c3ccccc3NC2c2ccc(OC)c(Cn3nnc4ccccc43)c2)cc1 (stereo not given) | inactive | –
16 | CCCN1C(=O)c2ccccc2NC1c1ccc(OC)c(COc2cccc(OC)c2)c1 (stereo not given) | inactive | –
17 | CCc1ccccc1NC1=NCC(=O)N1Cc1ccc(OC)cc1 | – | 0.0927% [at 0.00035 µM] (inactive)
18 | O=C(c1ccc(Br)o1)N(Cc1ccccc1)c1ccccn1 | – | 0.801% [at 0.00035 µM] (inactive)

Row | SMILES | Potency | activation
19 | O=C(CN(Cc1ccc(F)cc1)S(=O)(=O)c1ccccc1)N1CCCCC1 | – | 0.34% [at 0.00035 µM] (inactive)
20 | COc1ccc(N2C(=O)c3ccccc3NC23C(=O)N(C)c2ccccc23)cc1 (stereo not given) | inactive | –
21 | CC(C)Oc1ccccc1C1Nc2ccccc2C(=O)N1c1ccc2c(c1)OCCO2 (stereo not given) | inactive | –
22 | COc1ccc(CNCc2ccccc2)cc1COc1ccc(NC(C)=O)cc1 | inactive | –
23 | O=C(CSc1nnc(-c2ccccc2)n1Cc1ccco1)Nc1ccc2c(c1)OCCO2 | – | -0.544% [at 0.00035 µM] (inactive)
24 | CC1(C)c2ccccc2N2CCC(=O)NC21/C=C/c1ccco1 (stereo not given) | – | 0.369% [at 0.00035 µM] (inactive)
25 | O=C1c2ccccc2NC(c2ccccc2O)N1Cc1ccccc1 (stereo not given) | inactive | –
26 | O=C(c1cc(-c2cccs2)on1)N1CCCc2ccccc21 | – | 0.238% [at 0.00035 µM] (inactive)
27 | Cc1cc(C)nc(N(C#N)CC(=O)N2CCC(C(N)=O)CC2)n1 | – | 1.28% [at 0.00035 µM] (inactive)
28 | CCCN1C(=O)c2ccccc2NC1c1ccc(OC)c(COc2ccc([N+](=O)[O-])cc2)c1 (stereo not given) | inactive | –
29 | COc1ccc(-c2nc3ccc(Cl)cc3c(=O)n2Cc2ccccc2)cc1COc1ccc(NC(C)=O)cc1 | inactive | –
30 | O=C1c2ccccc2N2C(=O)c3ccccc3C2N1Cc1ccco1 (stereo not given) | inactive | –
31 | Cc1noc(/C=C/c2ccco2)c1S(=O)(=O)N1CCC(C(=O)NCc2ccco2)CC1 | – | -0.595% [at 0.00035 µM] (inactive)
32 | COc1ccc(/C=C2/C(=O)NC(=O)N(Cc3ccco3)C2=O)cc1COc1ccc(NC(C)=O)cc1 | inactive | –
33 | COc1ccc(CN(Cc2ccccc2)S(=O)(=O)c2ccccc2)cc1COc1ccc(NC(C)=O)cc1 | inactive | –
34 | O=C1c2ccccc2NC(c2ccccc2)N1c1ccc(O)cc1 (stereo not given) | inactive | –
35 | COc1cc(C2Nc3ccccc3C(=O)N2Cc2ccco2)ccc1O (stereo not given) | inactive | –
